Read-outs that look alike come from different tables or passages of the source.
Assays:
CSNK1G1 = details: concentration: 1 μM, replicates: in singlicate; n = 1
CSNK1G2 = details: concentration: 1 μM, replicates: in singlicate; n = 1
CSNK1G3 = details: concentration: 1 μM, replicates: in singlicate; n = 1
CSNK2A1 = details: n = 1
CSNK2A2 = details: n = 1
CTK = system: T1, CTK; details: concentration: 1 μM, replicates: in singlicate; n = 1
T1 construct: gene MATK

DAPK1 = details: concentration: 1 μM, replicates: in singlicate; n = 1
DAPK2 = details: concentration: 1 μM, replicates: in singlicate; n = 1
DAPK3 = details: concentration: 1 μM, replicates: in singlicate; n = 1
DCAMKL1 = system: T2, DCAMKL1; details: concentration: 1 μM, replicates: in singlicate; n = 1
T2 construct: gene DCLK1

DCAMKL2 = system: T3, DCAMKL2; details: concentration: 1 μM, replicates: in singlicate; n = 1
T3 construct: gene DCLK2

DCAMKL3 = system: T4, DCAMKL3; details: concentration: 1 μM, replicates: in singlicate; n = 1
T4 construct: gene DCLK3

DDR1 = details: concentration: 1 μM, replicates: in singlicate; n = 1
DDR2 = details: concentration: 1 μM, replicates: in singlicate; n = 1
DLK = system: T5, DLK; details: concentration: 1 μM, replicates: in singlicate; n = 1
T5 construct: gene MAP3K12

DMPK2 = system: T6, DMPK2; details: concentration: 1 μM, replicates: in singlicate; n = 1
T6 construct: gene CDC42BPG

DMPK = details: concentration: 1 μM, replicates: in singlicate; n = 1
DRAK1 = system: T7, DRAK1; details: concentration: 1 μM, replicates: in singlicate; n = 1
T7 construct: gene STK17A

DRAK2 = system: T8, DRAK2; details: concentration: 1 μM, replicates: in singlicate; n = 1
T8 construct: gene STK17B

DYRK1A = details: concentration: 1 μM, replicates: in singlicate; n = 1
[1] = concentration: 1 μM, replicates: in singlicate
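Further: KINOMEscan kinase panel screen.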

COc1cc(Nc2nccc(N3CCC(NS(=O)(=O)c4ccc(NC(C)=O)cc4)CC3)n2)cc(OC)c1OC [GSK1379825]
%Inh (CSNK1G1): 0% | %Inh (CSNK1G2): 0% | %Inh (CSNK1G3): 0% | %Inh (CSNK2A1; [1]): 8% | %Inh (CSNK2A2; [1]): 2% | %Inh (CTK): 0% | %Inh (DAPK1): 0% | %Inh (DAPK2): 0% | %Inh (DAPK3): 8% | %Inh (DCAMKL1): 0% | %Inh (DCAMKL2): 1% | %Inh (DCAMKL3): 0% | %Inh (DDR1): 0% | %Inh (DDR2): 14% | %Inh (DLK): 76% | %Inh (DMPK2): 83% | %Inh (DMPK): 0% | %Inh (DRAK1): 0% | %Inh (DRAK2): 0% | %Inh (DYRK1A): 25%

COc1cccc(C2=C(Nc3cccc(O)c3)C(=O)NC2=O)c1 [SB-390771]
%Inh (CSNK1G1): 9% | %Inh (CSNK1G2): 0% | %Inh (CSNK1G3): 15% | %Inh (CSNK2A1; [1]): 0% | %Inh (CSNK2A2; [1]): 8% | %Inh (CTK): 0% | %Inh (DAPK1): 14% | %Inh (DAPK2): 0% | %Inh (DAPK3): 16% | %Inh (DCAMKL1): 21% | %Inh (DCAMKL2): 0% | %Inh (DCAMKL3): 31% | %Inh (DDR1): 0% | %Inh (DDR2): 17% | %Inh (DLK): 26% | %Inh (DMPK2): 0% | %Inh (DMPK): 0% | %Inh (DRAK1): 0% | %Inh (DRAK2): 0% | %Inh (DYRK1A): 57%

Cn1cc(-c2cnc(N)c3c(-c4ccc5c(c4)CCN5C(=O)Cc4ccccc4)csc23)cn1 [GSK2593074]
%Inh (CSNK1G1): 21% | %Inh (CSNK1G2): 7% | %Inh (CSNK1G3): 22% | %Inh (CSNK2A1; 1 µM): 0% | %Inh (CSNK2A2; 1 µM): 1% | %Inh (CTK): 62% | %Inh (DAPK1): 38% | %Inh (DAPK2): 21% | %Inh (DAPK3): 7% | %Inh (DCAMKL1): 0% | %Inh (DCAMKL2): 0% | %Inh (DCAMKL3): 5% | %Inh (DDR1): 97.7% | %Inh (DDR2): 24% | %Inh (DLK): 0% | %Inh (DMPK2): 81% | %Inh (DMPK): 0% | %Inh (DRAK1): 0% | %Inh (DRAK2): 9% | %Inh (DYRK1A): 0%

O=C(Nc1n[nH]c2nc(-c3cccc(O)c3)ccc12)C1CC1 [SB-711805]
%Inh (CSNK1G1): 6% | %Inh (CSNK1G2): 0% | %Inh (CSNK1G3): 25% | %Inh (CSNK2A1; [1]): 52% | %Inh (CSNK2A2; [1]): 82% | %Inh (CTK): 0% | %Inh (DAPK1): 17% | %Inh (DAPK2): 0% | %Inh (DAPK3): 23% | %Inh (DCAMKL1): 17% | %Inh (DCAMKL2): 0% | %Inh (DCAMKL3): 49% | %Inh (DDR1): 0% | %Inh (DDR2): 20% | %Inh (DLK): 0% | %Inh (DMPK2): 0% | %Inh (DMPK): 0% | %Inh (DRAK1): 24% | %Inh (DRAK2): 12% | %Inh (DYRK1A): 76%

COc1ccc(C2=C(Nc3cccc(O)c3)C(=O)NC2=O)cc1 [SB-390766]
%Inh (CSNK1G1): 4% | %Inh (CSNK1G2): 0% | %Inh (CSNK1G3): 19% | %Inh (CSNK2A1; [1]): 0% | %Inh (CSNK2A2; [1]): 19% | %Inh (CTK): 1% | %Inh (DAPK1): 0% | %Inh (DAPK2): 0% | %Inh (DAPK3): 52% | %Inh (DCAMKL1): 13% | %Inh (DCAMKL2): 0% | %Inh (DCAMKL3): 1% | %Inh (DDR1): 1% | %Inh (DDR2): 17% | %Inh (DLK): 19% | %Inh (DMPK2): 0% | %Inh (DMPK): 0% | %Inh (DRAK1): 3% | %Inh (DRAK2): 0% | %Inh (DYRK1A): 70%
